Measured values published in PubChem BioAssay (EPA / NIEHS).
Active and inactive are the calls of the source. Rule for the calls: active = hit-call score of the fitted dose curve at least 0.9, where 1 is the maximum; inactive = score below 0.9.

test: CCTE_Shafer_MEA_acute_burst_number: CCTE's Neural Acute Assay for Single-Electrode Bursts, Shafer Lab (AID 2284013)
Protocol: CCTE_Shafer_MEA_acute assay is conducted using Axion Biosystems 48 well microelectrode array (MEA) plates and Maestro recording system. Each well of the MEA plate contains a grid of 16 microelectrodes embedded in the culture surface. Electrically active cells, such as neurons, can be cultured over the electrodes, and electrical activity in these cells can be recorded extracellularly. The spontaneous firing of neurons is captured from each electrode on a microsecond timescale providing both temporally and spatially precise data. […] The CCTE_Shafer_MEA_acute assay uses primary cultures of rat cortical neurons. As these cultures mature over time, neural networks develop functional activity and form cohesive networks in which electrical activity can be highly coordinated. Baseline 40-minute recordings are made on days post-plating 13 or 15, followed by a secondary 40-minute recording after chemical exposure.CCTE_Shafer_MEA_acute_burst_number is a component of the CCTE_Shafer_MEA_acute assay. It measures the total number of single-electrode bursts (temporally-clustered groups of action potential firing) during a recording in a microelectrode array (MEA) using Axion Biosystems Maestro 768 channel amplifier with the AxIS adaptive spike detector. The recordings before and after chemical treatment are used to calculate a percent change in the burst number in each well.Data from the assay component CCTE_Shafer_MEA_acute_burst_number was analyzed into 1 assay endpoint. This assay endpoint, CCTE_Shafer_MEA_acute_burst_number, was analyzed in the negative analysis fitting direction relative to DMSO as the negative control and baseline of activity. Using a type of functional reporter, gain or loss-of-signal activity can be used to understand electrical activity.
Spontaneous activity in the cortical cultures was recorded using an Axion Biosystems Maestro 768 channel amplifier and Axion Integrated Studios (AxIS) v1.8 (or later) software. The amplifier recorded from all channels simultaneously (gain = 1200 x; sampling rate = 12.5 kHz/channel): raw signals were filtered with a Butterworth band-pass filter (300-5000 Hz), which filters out slower local field potentials leaving only fast potentials, i.e., "spikes", arising from extracellular currents associated with action potentials (Pine 2006; Wheeler and Nam 2011). On-line spike detection of filtered signals was conducted with the AxIS adaptive spike detector, using a threshold of 8x the root mean squared (rms) noise on each channel. Any electrodes with rms noise levels greater than 5 uV were grounded (e.g., no data were recorded). Once grounded, an electrode was grounded for the duration of the experiment. All recordings were conducted at 37 C. Wells were deemed usable if on the day of the exposure >/= 10 electrodes were active (defined as >/= 5 spikes/min). On DIV 13 or 15, a minimum of three wells from one cortical culture preparation were treated with each compound (0.03-40 uM). Prior to recording baseline activity, each mwMEA plate was placed in the Maestro at 37 C and allowed to sit for 20 min while firing rates stabilized. Baseline activity (40 min) was recorded before the addition of each compound. An additional 40 min of spontaneous activity was recorded in the presence of each compound. Changes in network parameters relative to baseline were assessed following compound treatment.

SMILES | AC50 | outcome
NC(=Nc1ccccc1)Nc1ccccc1 | 1530 nM (active) | –
CC(C)NCC(O)c1ccc(O)c(O)c1 (stereo not drawn) | – | inactive
C/C=C/c1ccc(OC)cc1 | – | inactive
CCN(CC)CCOc1ccc(C(=C(Cl)c2ccccc2)c2ccccc2)cc1 | 2680 nM (active) | –
Cc1ccc(C(C)(C)C)c(O)c1 | – | inactive
CCCCC(CC)COP(=O)(OCC(CC)CCCC)OCC(CC)CCCC (stereo not drawn) | – | inactive
Cc1cc(Cc2ccc(N)c(C)c2)ccc1N | – | inactive
O=C(O)CN(CC(=O)O)CC(=O)O | – | inactive
c1ccc2occc2c1 | – | inactive
CSc1ccc(Oc2ccc(S(N)(=O)=O)cc2CN(C)C)cc1C | – | inactive
CC(N)=O | – | inactive
Cc1cc(SC2=C(O)C[C@@](CCc3ccc(N)cc3)(C(C)C)OC2=O)c(C(C)(C)C)cc1CO | 20000 nM (active) | –
Cc1c(C)c2c(c(C)c1O)CCC(C)(COc1ccc(CC3SC(=O)NC3=O)cc1)O2 (stereo not drawn) | – | inactive
Oc1ccc(O)cc1 | – | inactive
CC(C)COC(=O)CCCCC(=O)OCC(C)C | – | inactive
CCCC(=O)O | – | inactive
Nc1nc(=S)c2[nH]cnc2[nH]1 | – | inactive
O=C1OC(c2ccc(O)cc2)(c2ccc(O)cc2)c2ccccc21 | – | inactive
Cc1ccc(-c2cc(C(F)(F)F)nn2-c2ccc(S(N)(=O)=O)cc2)cc1 | 6460 nM (active) | –
CCc1cc(C2=C(C(=O)O)N(c3ccccc3C(F)(F)F)S(=O)(=O)c3ccccc32)cc2c1OCO2 | – | inactive
CN(C)CCCN1c2ccccc2Sc2ccc(Cl)cc21 | – | inactive
CC1=C(C)S(=O)(=O)CCS1(=O)=O | – | inactive
O=C(N[C@@H](c1ccccc1)[C@@H]1CCCCN1)c1cccc(C(F)(F)F)c1Cl | 3290 nM (active) | –
COc1ccc(OC(F)(F)F)cc1CN[C@H]1CCCN[C@H]1c1ccccc1 | 1890 nM (active) | –
CN(C)C(=O)NC1(c2ccccc2)CCN(CC[C@@]2(c3ccc(F)c(F)c3)CN(C(=O)c3ccccc3)CCO2)CC1 | 4340 nM (active) | –
COC(=O)[C@H]1[C@H]2C[C@@H]3c4[nH]c5cc(OC)ccc5c4CCN3C[C@H]2C[C@@H](OC(=O)c2cc(OC)c(OC)c(OC)c2)[C@@H]1OC | 820 nM (active) | –
OCC(CO)n1cnc(-c2ccc(F)cc2)c1-c1ccnc(Oc2ccccc2)n1 | – | inactive
CN(C)C(=O)NC1(c2ccccc2)CCN(CCC[C@]2(c3ccc(Cl)c(Cl)c3)CCCN(C(=O)c3ccccc3)C2)CC1 | – | inactive
